# Laboratory results from PubChem BioAssay AID652017 (The Scripps Research Institute Molecular Screening Center, 2013).
# About 3,800 (1%) of roughly 370,000 compounds were called active. For the sample, actives were picked, then their nearest neighbours and some compounds at random. Values without a mark were called inactive. No stated cut-off is given here; in the data, active means activation above about 7.8%; inactive means the rest.
# Assay: SMARCA2 (BRM) function activators, primary screen, cell-based, luminescence, high throughput (AID 652017);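 further: 0% = vehicle wells and 100% = reference activator wells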
# Details: MG213 cells, MMTV-luciferase reporter, dexamethasone, overnight; at 9.1 µM; hits give high values
row,Compound,activation
1,CCC(C)N(C)C1CCN(C(=S)Nc2ccc(OC)cc2)CC1 (configuration not stated),8.91% (active)
2,COc1ccc(CN2CC[C@H]3C=CC[C@@H](C(=O)N4CCOCC4)[C@H]3C2=O)cc1OC,1.07%
3,CC(=O)Nc1ccc(OC[C@@H](O)CN2CCC(C(O)(c3ccccc3)c3ccccc3)CC2)cc1,-1.46%
4,C=CCN1[C@H](CC(C)C)COc2cccc(N3CCCC3)c2S1(=O)=O,-1.47%
5,Cc1ccc(-c2nc(CSCC(=O)NC3CCN(Cc4ccccc4)CC3)c(C)o2)cc1,-3.96%
6,Cc1ccc(C2=C/C(=C\c3cccnc3)C(=O)O2)cc1,5.23%
7,O=C1NC[C@@H](CCCCN2CCN(CCc3ccc(O)cc3)C(=O)C2=O)N(CC2CCCCC2)C1=O,0.65%
8,CCOC(=O)C1C(c2ccc(O)cc2)NC(=O)NC1(O)C(F)(F)F (configuration not stated),-2.11%
9,CCOC(=O)[C@]12CCCC3=C1N(CCC3)C(=O)[C@@H](CC(=O)NCc1cccs1)C2,-4.78%
10,CC(C)CNc1cccc2c1S(=O)(=O)N(Cc1cn(Cc3ccc(Cl)cc3)nn1)Cc1ccccc1O2,0.35%
11,COc1cccc(N(C)C(=O)[C@@H](C)[C@@H](O)c2ccc3ccccc3c2)c1,-2.05%
12,CC(=O)c1cc(-c2ccc3ccccc3c2)c(=O)n2c1CCC2,-0.02%
13,Cc1nc2ccc(NC(=S)N3CCC(C)CC3)cc2nc1C,7.91% (active)
14,COc1cccc(-c2nc3cc(C)ccc3o2)c1,7.97% (active)
15,COc1cccc(NC(=O)CSc2nnc(-c3cccnc3)o2)c1,-0.51%
16,CN(C)CCNC(=O)C(C(=O)c1ccccc1)n1ccccc1=O (configuration not stated),2.29%
17,CC(OC(=O)c1cc2ccccc2o1)C(=O)Nc1ccc(N2CCOCC2)cc1 (configuration not stated),-1.72%
18,C[C@@H]1ON(C)[C@H]2C[C@H]3c4[nH]c5cccc(-c6ccc7c(c6)OCO7)c5c4CCN3C[C@@H]12,-5.68%
19,CC(=O)c1ccc(S(=O)(=O)Nc2ccc(C(=O)NCC(c3ccccc3)N(C)C)cc2)cc1 (configuration not stated),5.98%

row,Compound,activation
1,CCOc1ccc(NC(=S)N2CCC(N(C)CC3CCCO3)CC2)cc1 (configuration not stated),4.49%
2,CCc1ccccc1N1CN(Cc2ccco2)CNC1=S,-4.87%
3,Nn1c(SCC(=O)N2c3ccccc3Sc3ccccc32)nnc1-c1n[nH]c2c1CCC2,-2.45%
4,COc1cccc(C(=O)NNS(=O)(=O)c2ccc(F)cc2)c1,-0.53%
5,CC(OC(=O)c1cccnc1Cl)C(=O)NC1CCCCC1 (configuration not stated),-0.77%
6,O=C(Cn1c(=O)sc2ccccc21)Nc1ccc2c(c1)OCCO2,-0.22%
7,COC(=O)C1C(=O)c2c([nH]c(C(=O)OCCSC)c2C)CC1C (configuration not stated),15.2% (active)
8,Cc1ccc(C(=O)NNC(=O)c2cccs2)cc1,9.31% (active)
9,Cc1ccccc1OCCC(=O)Nc1c(C)n(C)n(-c2ccccc2)c1=O,-3.07%
10,COc1ccc(-c2cc(C(=O)NC(Cc3c[nH]c4ccccc34)C(=O)O)c(C)o2)cc1OC (configuration not stated),3.58%
11,N#Cc1ccccc1OC[C@@H](O)CN1CCC(C(O)(c2ccccc2)c2ccccc2)CC1,-4.74%
12,CC(C)CC1NC(=O)c2cc(Cl)ccc2-n2c1nc1ccccc1c2=O (configuration not stated),-0.02%
13,O=C1Oc2ccccc2C(=O)/C1=C/c1ccccc1O,1.29%
14,Cc1ccc(Cn2cc(CN3[C@@H](C)COc4cc(Br)ccc4S3(=O)=O)nn2)cc1,-6.23%
15,COc1ccc(CNS(=O)(=O)c2ccc(NC(=O)N3CCCCC3)cc2)cc1,-3.18%
16,COc1ccnc(C(=O)N2CCC(Oc3cccnc3)CC2)c1,3.85%
17,Cc1cc(-n2cnc(-c3cn(C)nc3C)n2)no1,8.03% (active)
18,CC1(C)O[C@@H]2CC3C4C[C@H](F)C5=CC(=O)C=CC5(C)C4C(O)CC3(C)[C@]2(C(=O)CO)O1 (some centres not stated),-1.35%
19,Oc1cccc2ccc(/C=C/c3ccc(Br)s3)nc12,10.9% (active)

row,Compound,activation
1,COc1ccc(-n2c(SCC(=O)Nc3ccc(C)c(Cl)c3)nc3ccccc3c2=O)cc1,-5.45%
2,COc1ccc(N(CC(=O)NC(C)(C)C)C(=O)c2ccco2)cc1,-1.03%
3,C/C(CC(=O)NC(C)(C)C)=N\NC(=O)c1ccco1,8.95% (active)
4,CC(C)CNC(=O)C1(C)CCCN1C(=O)CSc1ccccc1 (configuration not stated),-1.93%
5,COc1ccccc1OCCNC(=O)CCNC(=O)c1ccccc1Cl,0.37%
6,CC(=O)c1cccc(-c2cnc3c(NC=O)cc(-c4ccc(N5CCN(C)CC5)cc4)cn23)c1,16.7% (active)
7,COc1cccc(CNC(=O)CNS(=O)(=O)c2ccc3nc(C)sc3c2)c1OC,-2.54%
8,CCC(=O)Nc1ccc2c(c1)C(=O)N(C)[C@@H]1CC[C@@H](CC(=O)NCCc3ccccc3)O[C@H]1CO2,-2.13%
9,CCOC(=O)C(C)n1cnc2c(nnn2-c2cccc(OC)c2)c1=O (configuration not stated),9.14% (active)
10,CCCCOC(=O)Nc1nnc(CC(=O)NCc2ccccc2)s1,-0.38%
11,CN(C)C(=S)N=c1ssc(=S)n1Cc1ccco1,8.22% (active)
12,COC(=O)c1ccc(CSc2nnc(N)s2)o1,-1.46%
13,CC(=O)Oc1ccc(-c2cccc(C(=O)N3CCCCC3)c2)cc1,1.59%
14,COC(=O)C[C@H]1CC[C@H]2[C@H](COc3ccc(NC(=O)C4CC4)cc3C(=O)N2C)O1,-0.29%
15,CC1C(=O)Nc2ccccc2N1C(=O)c1c(F)cccc1F (configuration not stated),0.63%
16,CC1CCCCN1C(=O)CCS(=O)(=O)Cc1ccccc1 (configuration not stated),-2.25%
17,COc1ccc2ccccc2c1CNc1nnnn1C,-2.94%
18,CCOC(=O)C(=O)N(Cc1ccccc1)c1ccccc1C(=O)Nc1cc(OC)ccc1OC,-5.19%
19,COc1c(O)cc2oc(-c3ccc(O)c(O)c3)cc(=O)c2c1O,8.25% (active)
